Results on 14 compounds are retold here after PubChem BioAssay (EPA / NIEHS).

Molecules are shown by their SMILES. The source made the active and inactive calls. Rule for the calls: active = hit-call score of the fitted dose curve at least 0.9, where 1 is the maximum; inactive = score below 0.9.

Assay [1] is described as follows: APR_HepG2_CellCycleArrest_24hr: Apredica 24-hour HepG2 Assay for Cell Cycle Arrest (AID 2282905).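 Note: cell cycle arrest scored as ratio of 2N to 4N nuclear DNA content.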 The following applies: imaging, actives raise or lower the signal. In a few lines:
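HepG2, 24 hr dosing, 10-pt 0.39–200 uM in duplicate, 0.5% DMSO. Fixed 3.7% formaldehyde, permeabilized 0.5% Triton X-100, Hoechst 33342 2 ug/mL. Imaged 20x; nuclear DNA content quantified; bidirectional fit vs DMSO.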

Assay [2] is described as follows: APR_HepG2_NuclearSize_24hr: Apredica 24-hour HepG2 Assay for Nuclear Size (AID 2282907). Particulars: high-content imaging, actives raise or lower the signal. In a few lines:
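HepG2, 24 hr dosing, 10-pt 0.39–200 uM, duplicates, 0.5% DMSO final; 3.7% formaldehyde fix, 0.5% Triton X-100; Hoechst 33342 nuclear stain; ArrayScan HCS, Cell Cycle analysis → nuclear size; bidirectional fit vs DMSO.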

Assay [3] can be described thus: APR_HepG2_CellLoss_24hr: Apredica 24-hour HepG2 Assay for Cell Loss (AID 2282908).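 For AC50: fit in both directions so a hit may be cell loss or gain.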 The following applies: high-content imaging. In a few lines: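 10-pt dose, 0.39–200 uM, n=2/plate; DMSO 0.5% v/v final as negative control. Fix 3.7% formaldehyde 30 min RT, permeabilize 0.5% Triton X-100, stain Hoechst 33342 2 ug/mL, image 20x. Nuclear count, bidirectional fit vs DMSO.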

The nature of assay [4]: APR_HepG2_MicrotubuleCSK_24hr: Apredica 24-hour HepG2 Assay for Microtubule CSK Stabilty (AID 2282909). The following applies: HepG2 microtubule cytoskeleton imaging, actives raise or lower the signal. In a few lines:
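Human liver HepG2, 24 h dosing, 0.39–200 uM ×10 conc, dup, 0.5% DMSO. 3.7% formaldehyde fix, 0.5% Triton perm, anti-alpha-tubulin (1:200)/Cy5 secondary + Hoechst. HCS imaging, 6 fields/well; gain/loss fit vs DMSO.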

Assay [5] is described as follows: APR_HepG2_MitoticArrest_24hr: Apredica 24-hour HepG2 Assay for Mitotic Arrest (AID 2282910). Particulars: high-content imaging, actives raise or lower the signal. In a few lines: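 HepG2 cells, 24 h exposure at 0.39-200 uM (10 concentrations, duplicate, 0.5% DMSO). Fixed, stained for phospho-histone H3 with Hoechst; imaged by high-content microscopy, bidirectional fit versus DMSO.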

Assay [6] in a line: APR_HepG2_MitoMembPot_24hr: Apredica 24-hour HepG2 Assay for Mitochondrial Membrane Potential (AID 2282911). Particulars: imaging, actives raise or lower the signal. In a few lines: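 HepG2, 24 hr dosing, 10 concentrations 0.39–200 uM, 0.5% DMSO final. Live-cell MitoTracker Red CMXRos 250 nM 30 min, then 3.7% formaldehyde fix. HCS fluorescence imaging, 20x; bidirectional fit vs DMSO baseline.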

Assay [7] is described as follows: APR_HepG2_MitoMass_24hr: Apredica 24-hour HepG2 Assay for Mitochondrial Mass (AID 2282912). Particulars: high-content imaging, actives raise or lower the signal. In a few lines: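 Mitochondrial mass is read as MitoTracker Red fluorescence intensity from automated imaging, with bidirectional curve fitting relative to DMSO. HepG2 cells received compound (0.39–200 uM, 0.5% DMSO final) for 24 hr and were dye-loaded (250 nM, 30 min) before formaldehyde fixation.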

A short description of assay [8]: APR_HepG2_CellCycleArrest_72hr: Apredica 72-hour HepG2 Assay for Cell Cycle Arrest (AID 2282914). Particulars: high-content imaging, actives raise or lower the signal. In a few lines:
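HepG2, 72 hr exposure, 10-point 0.39–200 uM, duplicate, 0.5% DMSO final. Fix 3.7% formaldehyde 30 min RT, Triton X-100 0.5%, Hoechst 33342 2 ug/mL. ArrayScan 20x, six fields/well; DNA content per nucleus; bidirectional fit vs DMSO.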

A short description of assay [9]: APR_HepG2_CellLoss_72hr: Apredica 72-hour HepG2 Assay for Cell Loss (AID 2282915). The following applies: high-content imaging. In a few lines: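 HepG2 cells exposed 72 h to compound at 0.39–200 uM (10 concentrations, duplicate) in 0.5% DMSO. Fixed with 3.7% formaldehyde and Hoechst 33342-stained. Imaged at 20x; nuclear count gives cell number, fitted bidirectionally versus DMSO.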

Assay [10] can be described thus: APR_HepG2_p53Act_24hr: Apredica 24-hour HepG2 Assay for p53 Activation (AID 2282913).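 Note: p53 protein immunofluorescence averaged per cell in HepG2 with Hoechst nuclei.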 The following applies: high-content imaging, actives raise or lower the signal. In a few lines:
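Read-out: Cy5 immunofluorescence for p53 in fixed, permeabilized HepG2, imaged by HCS with Hoechst-defined nuclei. Dosing was 24 hr at 0.39–200 uM in 0.5% DMSO. Curves were fitted bidirectionally relative to DMSO.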

Consider `Clc1cccc(Cl)c1`, for which the compound was called inactive in [1], in [2], in assay [3], in [4], in [5] and in assay [6]. Further, the call in assay [7], in [8] and in [9] was inactive.

Take `OCCN(CCO)CCO`: the compound was classed as inactive in assay [1], in [2], in [3], in assay [4], in assay [5] and in [6]. Further, the compound was classed as inactive in assay [7], in assay [8] and in assay [9].

For `Cc1cc(C)cc(C)c1`, the result in assay [1], in assay [2], in [3], in assay [4], in [5] and in [6] was inactive. Moreover, the outcome in [7], in [8] and in [9] was inactive.

What is called AC50 is the concentration at which the activity in the assay is half-maximal. `COc1ccccc1N`: the result in [1], in assay [2], in assay [3], in [4], in assay [5] and in assay [7] was inactive. For the same compound, the call in assay [8] and in [9] was inactive. In assay [6], the AC50 is 29.3 µM (active).

For `Oc1cc(Cl)c(Cl)cc1Cl`, the AC50 in assay [1] was 35.7 µM (active); in [3], 27.7 µM (active); in [4], 41.8 µM (active); in assay [5], 38.6 µM (active); in assay [7], 46.7 µM (active); in assay [9], 44.6 µM (active). Further, the compound was classed as inactive in [2], in assay [6] and in assay [8].

Take `O=C(N[C@H]1CN2CCC1CC2)c1ccc2c(c1)OCCO2`: the outcome in assay [1], in assay [2], in assay [3], in assay [4], in [5] and in assay [6] was inactive. For the same compound, the call in assay [7], in assay [8] and in [9] was inactive.

Turning to `CN(C)C(=S)S`, the AC50 in assay [1] is 19.8 µM (active); in [3] it was 0.183 µM (active); in assay [8] it was 0.0391 µM (active); in [9], 0.238 µM (active). The call in assay [2], in assay [4], in [5], in assay [6] and in [7] was inactive.

On to `Clc1cccc(Cl)c1Cl`, for which the call in assay [1], in [2], in assay [3], in assay [4], in [5] and in assay [6] was inactive. In addition, the compound was classed as inactive in assay [7], in [8] and in assay [9].

As to `O=C(O)C1(c2ccc3c(c2)OC[C@H](Cc2ccc(-c4ccccc4)cc2)[C@H]3O)CCCC1`, the call in [1], in [2], in assay [3], in assay [4] and in assay [5] was inactive. The AC50 in [6] is 105 µM (active); in assay [7] it was 112 µM (active); in assay [8] it was 118 µM (active); in [9], 86.9 µM (active).

Regarding `N#Cc1cccnc1`, the compound was classed as inactive in [1], in assay [2], in [3], in assay [4], in assay [5] and in [6]. For the same compound, the call in assay [7], in [8] and in assay [9] was inactive.

With `CC(C)(C)c1ccccc1O`, the result in assay [1], in [2], in [3], in assay [4], in [5] and in assay [6] was inactive. The result in assay [7], in assay [8] and in assay [9] was inactive.

For the compound `Oc1c(Cl)cc(Cl)cc1Cl`, the compound was called inactive in [3], in assay [5], in assay [6], in assay [7], in [10] and in assay [9].

Consider `CCCCCCCCCCCCc1cccc(S(=O)(=O)O)c1`, for which the compound was classed as inactive in [1], in [2], in assay [3], in assay [4], in assay [5] and in assay [6]. The result in assay [7], in [8] and in assay [9] was inactive.

For the compound `CC(C)O.CC(C)O.OCCN(CCO)CCO.OCCN(CCO)CCO.[Ti]`, the outcome in [1], in assay [2], in assay [3], in assay [4], in assay [5] and in assay [6] was inactive. In addition, the call in assay [7], in assay [8] and in assay [9] was inactive.
